ATXN2 expr inh = ATXN2 expression inhibition | HEK-293 ATXN2-luciferase reporter, luminescence, 24 h | 360,000 tested, 0.72% active | AID 1745845 | Potency, µM (highest dose often 57 µM), actives largely listed as inhibitors; further: nearly all actives have a fitted effect of over 55% in size
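qHTS (up to 57 uM final) was run with 24 h compound exposure of reporter cells at 37 °C. Each well was multiplexed: SteadyGlo luminescence measured ATXN2-luciferase expression after a fluorogenic Gly-Phe-AFC viability readout (25 uM final).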
IL-1B inflam inh = inflammasome signaling inhibition, IL-1 beta readout; THP-1 LPS/ATP IL-1B secretion, AlphaLISA, 16 h; hits give low values; AID 743279; activity change, % at 57.5 µM; 360,000 tested, 4.7% active; in the data active means activity change below about -50%; inconclusive means mostly about -30% to -49%
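THP-1 cells pretreated 1 hr with compounds (up to 57.5 uM final), then stimulated with LPS (250 ng/mL final) plus ATP (1.25 mM final); secreted IL-1B measured by AlphaLISA after 16 hr, decreased signal indicating inhibition.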
TGFb inhibitor = TGF-b pathway inhibition. HepG2 CAGA-GFP TGF-b/SMAD3 reporter, GFP fluorescence, 18 h; TGF-beta stimulated, 500 pg/mL final. Potency, µM (doses to about 46.1 µM), actives largely listed as inhibitors. 410,000 tested, 1.2% active; further: nearly all actives have a fitted effect of over 65% in size
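Inhibition of TGF-beta-driven CAGA-GFP reporter expression in HEPG2 cells is measured by cellular GFP fluorescence after 18 h stimulation with 500 pg/mL recombinant TGF-beta in 1% FBS medium at 37 degrees C.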
ATXN viability = viability counter-screen for ATXN expression inhibitors | 400,000 tested, 0.49% active | Potency, µM (doses to about 56.7 µM), most hits filed as cytotoxic | S2 cells (HEK-293 line with an ATXN2-luciferase reporter) viability, CellTiter-Fluor protease fluorescence, 24 h; further: nearly all actives have a fitted effect of over 40% in size
HepG2 tox = counter-screen for TGF-b inhibitors: cytotoxicity in HepG2 cells; AID 588856; 410,000 tested, 0.76% active; Potency, µM (top dose mostly 46.1 µM), most hits filed as cytotoxic; HepG2 CAGA-GFP viability, ATP luminescence, 18 h
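HepG2 CAGA-GFP cells (1000/well, DMEM with 1% FBS) received compound, then TGF-beta at 500 pg/mL final, and were incubated 18 hours at 37 degrees C. Viability was read by CellTiter-Glo luminescence. Media-only wells were set as complete cell-killing and DMSO as no toxicity.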
Of the large screens only hits and unclear results are named; the others gave an inactive call. In the library only some 5.7% were active in any assay of this set; here they are far more common. Unless noted, the call rests on the fitted dose curve; in most records, active means well fitted curve in the direction sought with a large enough effect; inconclusive means small, poorly fitted or top-dose-only effect, or another doubt; inactive means no such curve, though single readings can be large; an effect the other way counts as inactive or inconclusive.

CN(C1=C(NC(=O)c2ccccc2)C(=O)c2ccccc2C1=O)C1CCS(=O)(=O)C1 (centres undefined)	ATXN2 expr inh inconclusive, IL-1B inflam inh inconclusive, TGFb inhibitor 18µM, ATXN viability 32µM, HepG2 tox 18µM
CCOC(=O)c1ccc(N2C(=O)c3n[nH]c(C)c3C2c2ccccc2OC)cc1 (centres undefined)	TGFb inhibitor inconclusive, ATXN viability inconclusive (no result: IL-1B inflam inh)
Cc1ccc(C(NC(=O)N2CCOCC2)=C(Cl)Cl)cc1F	IL-1B inflam inh -101, TGFb inhibitor inconclusive
COc1ccccc1N1CCN(C(=O)c2cnc(N3CCCCC3)c3ccccc23)CC1	TGFb inhibitor inconclusive (no result: ATXN2 expr inh, IL-1B inflam inh, ATXN viability)
COC(=O)c1ccc(/C=C2/SC(=S)N(CCCC(=O)Nc3ccc(O)cc3)C2=O)cc1	IL-1B inflam inh inconclusive
O=C(Nc1cccc(-c2ccc(N3CCCCC3)nn2)c1)c1ccc(Br)o1	none
CN(C)[C@@H]1C(=O)C(C(=O)NCN2CCCC2)=C(O)[C@@]2(O)C(=O)C3=C(O)c4c(O)cccc4[C@@](C)(O)C3C[C@@H]12 (some centres undefined)	none (no result: IL-1B inflam inh, TGFb inhibitor, HepG2 tox)
COc1cc(OC)c(NC(=O)CSC2=Nc3ccccc3N=C(c3ccc(F)cc3)C2)cc1Cl	none (no result: IL-1B inflam inh)
CC1(C)S[C@@H]2[C@H](NC(=O)[C@H](N)c3ccccc3)C(=O)N2[C@H]1C(=O)OCOC(=O)[C@@H]1N2C(=O)C[C@H]2S(=O)(=O)C1(C)C	none (no result: ATXN2 expr inh, IL-1B inflam inh, TGFb inhibitor, HepG2 tox)
COc1cccc(/C=N/NC(=O)C[n+]2ccccc2)c1O	none
FC(F)(F)c1nnc(-c2ccccc2)nc1Sc1ccc(Cl)cc1	ATXN2 expr inh 28µM, IL-1B inflam inh -98 (no result: ATXN viability)
COc1ccccc1C=C1CCc2ccccc2C1=O	TGFb inhibitor inconclusive
CN1N/C(=C\c2ccccc2)N=C2C(=O)N(C)C(=O)N=C21	HepG2 tox 1.12µM (no result: ATXN2 expr inh, IL-1B inflam inh, ATXN viability)
COC(=O)N/N=C/c1cn(Cc2ccccc2F)c2ccccc12	IL-1B inflam inh -75, TGFb inhibitor inconclusive
Cc1ccc(Cn2ccc(=O)c(OCc3c(Cl)cccc3Cl)c2C)cc1	IL-1B inflam inh -58.6, TGFb inhibitor inconclusive, ATXN viability inconclusive
O=C(Nc1ccc(Cl)c(Cl)c1)C1C2C=CC3(O2)C1C(=O)N(CCN1CCCCC1)C3C(=O)NC1CCCCC1 (centres undefined)	IL-1B inflam inh -81, ATXN viability inconclusive
O=C1/C(=C/c2ccccc2O)SC(=S)N1Cc1cccnc1	ATXN2 expr inh 28µM, TGFb inhibitor inconclusive, ATXN viability 16µM
CCCCC(=O)Nc1cccc(-c2nc3ccccc3s2)c1	TGFb inhibitor inconclusive, ATXN viability inconclusive (no result: IL-1B inflam inh)
CC(C)(C)C(=O)C(Oc1ccc(Cl)cc1)n1ccnc1 (centres undefined)	none (no result: IL-1B inflam inh, TGFb inhibitor, HepG2 tox)
CC(NC1CCCCC1)C(=O)NN=C(c1ccccc1)c1ccccc1 (centres undefined)	IL-1B inflam inh -63
Cc1cccc(C2c3[nH]c4ccccc4c3CCN2C(=O)c2nn(C)c(=O)c3ccccc23)n1 (centres undefined)	IL-1B inflam inh -59
Cc1oc(=O)c(NC(=O)c2ccccc2)cc1C(=O)c1ccccc1	TGFb inhibitor inconclusive
N#C/C(=C\C=C\c1ccccc1[N+](=O)[O-])C(=O)NCc1ccccc1	ATXN2 expr inh 28.2µM, IL-1B inflam inh -102.5, TGFb inhibitor 12.6µM, ATXN viability inconclusive
C[C@@H](C(=O)NC1CCN(Cc2ccccc2)CC1)N1C(=O)N2CCc3c([nH]c4ccccc34)[C@@]2(C)C1=O	TGFb inhibitor inconclusive
O=C(Nc1ccncc1)c1cc(-c2cccc(Br)c2)nc2ccccc12	ATXN2 expr inh inconclusive, IL-1B inflam inh -78, ATXN viability inconclusive
NC(=O)C1CCN(c2nc(-c3ccccc3)nc3c2oc2ccccc23)CC1	ATXN2 expr inh inconclusive, IL-1B inflam inh -71, ATXN viability inconclusive
COc1cccc(CNn2c(-c3cccc(C)c3)nc3ccccc3c2=O)c1	IL-1B inflam inh -71, TGFb inhibitor inconclusive
CCCN1C(=O)S/C(=C/c2ccc(N3CCOCC3)o2)C1=O	IL-1B inflam inh -91
NC(=S)NN=Cc1nccc2ccccc12	ATXN2 expr inh inconclusive, ATXN viability inconclusive
Cc1cc(NC(c2cccnc2)c2c(C)[nH]c3ccccc23)no1 (centres undefined)	TGFb inhibitor inconclusive
ON=C1c2cc(OCCN3CCCCC3)ccc2-c2ccc(OCCN3CCCCC3)cc21	ATXN2 expr inh inconclusive, IL-1B inflam inh -97, TGFb inhibitor inconclusive, ATXN viability inconclusive
Cc1cc(C)n(C(C)CC(=O)Nc2ccc(C)c(N(C)C)c2)n1 (centres undefined)	none (no result: IL-1B inflam inh)
C/C(=N\NC1=NCCN1)c1ccc(Cl)cc1	none
Cc1ccc(CN=C(Nc2ccccc2)NC2CCCCC2)cc1	IL-1B inflam inh -87
Cc1ccc([N+](=O)[O-])cc1S(=O)(=O)Nc1cccc(S(=O)(=O)Nc2ccccc2C(=O)O)c1	none
COc1ccc(C2Nc3ccccc3C(=O)N2Cc2ccco2)cc1COc1ccccc1F (centres undefined)	IL-1B inflam inh -69
CCOC(=O)C1=C(c2ccccc2)N=c2s/c(=C\c3cccc(O)c3)c(=O)n2C1c1cccs1 (centres undefined)	ATXN2 expr inh inconclusive, IL-1B inflam inh -75.0, TGFb inhibitor inconclusive, ATXN viability inconclusive, HepG2 tox 14.1µM
COc1ccc(CNCc2ccc(OC)c3ccccc23)cc1	IL-1B inflam inh -76.4
